Values without a mark were called inactive. Calls of active or inactive are those of the source.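 How the source made its calls: active means compounds that lower viability of the colon cancer cells in the luminescence readout, with no numeric limit stated; inactive means the rest.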
Experiment: reduced SW480 viability measured with CellTiter-Glo, NPC library, primary (AID 1117343)
Conditions: CellTiter-Glo luminescence; at 20 µM (top of the series) unless noted

Question: For `Cc1cc2c(OCC(CNC(C)(C)C)OC(=O)c3ccccc3)cccc2[nH]1` (stereo not given), which viability decrease (inhibition) is on record?
Answer: The viability decrease (inhibition) was -10.4%.

Question: Which viability decrease (inhibition) does the source give for `CC(CNC1CCCCC1)OC(=O)c1ccccc1` (stereo not given) here?
Answer: The viability decrease (inhibition) was -11.7%.

Question: For `C[C@]12CC[C@H]3[C@@H](CCC4=CC(=O)CC[C@@]43C)[C@@H]1CC[C@@H]2C(=O)CO`, which viability decrease (inhibition) is on record?
Answer: Its viability decrease (inhibition) is 23.6%.

Question: For `CCc1cccc(CC)c1NC(=O)CN(CC(=O)O)CC(=O)O`, which viability decrease (inhibition) is on record?
Answer: The viability decrease (inhibition) was 39.7%.

Question: For `CCC(=O)c1ccc(O)cc1`, which viability decrease (inhibition) is on record?
Answer: Its viability decrease (inhibition) is 60.1% (active).

Question: Which viability decrease (inhibition) does the source give for `FCOC(C(F)(F)F)C(F)(F)F` here?
Answer: Its viability decrease (inhibition) is -3.5%.

Question: With `COc1ccccc1Oc1c(NS(=O)(=O)c2ccc(C(C)(C)C)cc2)nc(-c2ncccn2)nc1OCCO` as the molecule, how does the viability decrease (inhibition) read?
Answer: The viability decrease (inhibition) was 81.4% (active).

Question: Which viability decrease (inhibition) does the source give for `CCC(C)(CN(C)C)OC(=O)c1ccccc1` (stereo not given) here?
Answer: Its viability decrease (inhibition) is 7.2%.

Question: Which viability decrease (inhibition) does the source give for `OC[C@@H](O)[C@@H](O[C@@H]1O[C@H](CO)[C@H](O)[C@H](O)[C@H]1O)[C@H](O)[C@@H](O)CO` here?
Answer: The viability decrease (inhibition) was 20%.

Question: For `CC1(C)CC1C(=O)NC(=CCCCCSCC(N)C(=O)O)C(=O)O` (stereo not given), which viability decrease (inhibition) is on record?
Answer: The viability decrease (inhibition) was 28.9%.

Question: Which viability decrease (inhibition) does the source give for `C/C(=C(\CCOP(=O)(O)O)SC(=O)c1ccccc1)N(C=O)Cc1cnc(C)nc1N` here?
Answer: Its viability decrease (inhibition) is -2.1%.

Question: Which viability decrease (inhibition) does the source give for `CC[N+](C)(CC)CCOC(=O)C1c2ccccc2Oc2ccccc21` here?
Answer: Its viability decrease (inhibition) is 1.5%.

Question: With `CN1CCN(CCCN2c3ccccc3Sc3ccc(S(=O)(=O)N(C)C)cc32)CC1` as the molecule, how does the viability decrease (inhibition) read?
Answer: The viability decrease (inhibition) was 103% (active).

Question: With `O=C(O)CCc1nc2ccccc2[nH]1` as the molecule, how does the viability decrease (inhibition) read?
Answer: Its viability decrease (inhibition) is 106% (active).

Question: With `OC(CCCN1CCCCC1)(c1ccccc1)c1ccccc1` as the molecule, how does the viability decrease (inhibition) read?
Answer: Its viability decrease (inhibition) is 12%.

Question: With `NS(=O)(=O)c1cc(C(=O)O)cc(N2CCCC2)c1Oc1ccccc1` as the molecule, how does the viability decrease (inhibition) read?
Answer: Its viability decrease (inhibition) is -4.4%.

Question: Which viability decrease (inhibition) does the source give for `CN(CCCCCCCCCCN(C)C(=O)Oc1cccc([N+](C)(C)C)c1)C(=O)Oc1cccc([N+](C)(C)C)c1` here?
Answer: The viability decrease (inhibition) was 39.3%.

Question: With `CC(C(=O)O)c1ccc(C(=O)c2ccccc2)s1` (stereo not given) as the molecule, how does the viability decrease (inhibition) read?
Answer: Its viability decrease (inhibition) is 37.4%.

Question: With `CN1CCCN(C(c2ccccc2)c2ccc(Cl)cc2)CC1` (stereo not given) as the molecule, how does the viability decrease (inhibition) read?
Answer: Its viability decrease (inhibition) is 122% (active).

Question: For `O=C1CC[C@@H](C(=O)O)N1`, which viability decrease (inhibition) is on record?
Answer: Its viability decrease (inhibition) is 17.1%.

Question: For `CCOC(=O)Nc1ccc2c(c1)N(C(=O)CCN1CCOCC1)c1ccccc1S2`, which viability decrease (inhibition) is on record?
Answer: The viability decrease (inhibition) was 17.8%.

Question: Which viability decrease (inhibition) does the source give for `COc1ccc(-c2cc(=S)ss2)cc1` here?
Answer: The viability decrease (inhibition) was 22.2%.

Question: Which viability decrease (inhibition) does the source give for `CN1CCN(C2=Nc3ccccc3Sc3ccc(Cl)cc32)CC1` here?
Answer: Its viability decrease (inhibition) is 116% (active).

Question: With `CCCNC(C)C(=O)Nc1c(C)csc1C(=O)OC` (stereo not given) as the molecule, how does the viability decrease (inhibition) read?
Answer: The viability decrease (inhibition) was 2.2%.

Question: For `O=C(O)Cc1sc(-c2ccccc2)nc1-c1ccc(Cl)cc1`, which viability decrease (inhibition) is on record?
Answer: The viability decrease (inhibition) was 32.4%.

Question: Which viability decrease (inhibition) does the source give for `NS(=O)(=O)c1cc2c(cc1Cl)NC(CC1CCCC1)NS2(=O)=O` (stereo not given) here?
Answer: Its viability decrease (inhibition) is -15.3%.

Question: With `O=C(O)c1ccc[n+]([O-])c1` as the molecule, how does the viability decrease (inhibition) read?
Answer: Its viability decrease (inhibition) is 14.2%.

Question: With `CN(C)CCn1nnnc1SCC1=C(C(=O)O)N2C(=O)[C@@H](NC(=O)Cc3csc(N)n3)[C@H]2SC1` as the molecule, how does the viability decrease (inhibition) read?
Answer: Its viability decrease (inhibition) is 4.5%.

Question: With `CC(C)(C)C(=O)OCOC(=O)[C@@H]1N2C(=O)[C@@H](NC(=O)[C@H](N)c3ccccc3)[C@H]2SC1(C)C` as the molecule, how does the viability decrease (inhibition) read?
Answer: Its viability decrease (inhibition) is 5.3%.

Question: Which viability decrease (inhibition) does the source give for `COCC(=O)Nc1c(I)c(C(=O)NCC(O)CO)c(I)c(C(=O)N(C)CC(O)CO)c1I` (stereo not given) here?
Answer: The viability decrease (inhibition) was -13%.

Question: For `C1CCN2C[C@@H]3C[C@@H](CN4CCCC[C@@H]34)[C@H]2C1`, which viability decrease (inhibition) is on record?
Answer: Its viability decrease (inhibition) is 3.2%.

Question: With `Cc1c(-c2ccccc2)oc2c(C(=O)OCCN3CCCCC3)cccc2c1=O` as the molecule, how does the viability decrease (inhibition) read?
Answer: The viability decrease (inhibition) was 4.4%.

Question: For `CCCCN1C[C@H](O)[C@@H](O)[C@H](O)[C@H]1CO`, which viability decrease (inhibition) is on record?
Answer: The viability decrease (inhibition) was 23.4%.

Question: With `NC(=O)OCC(O)COc1ccc(Cl)cc1` (stereo not given) as the molecule, how does the viability decrease (inhibition) read?
Answer: The viability decrease (inhibition) was 4.1%.

Question: Which viability decrease (inhibition) does the source give for `CCCCc1cc2ccccc2c(OCCN(C)C)n1` here?
Answer: Its viability decrease (inhibition) is 72.1% (active).

Question: With `O=C1[O][Bi][O]c2ccccc21` as the molecule, how does the viability decrease (inhibition) read?
Answer: Its viability decrease (inhibition) is 28.1%.

Question: For `C[N+]1(C)CCC(=C(c2ccccc2)c2ccccc2)CC1`, which viability decrease (inhibition) is on record?
Answer: The viability decrease (inhibition) was 40.8%.

Question: Which viability decrease (inhibition) does the source give for `CC(C)NC[C@@H](O)COc1ccc(CC(N)=O)cc1` here?
Answer: Its viability decrease (inhibition) is 11.3%.

Question: For `OCc1ccccn1`, which viability decrease (inhibition) is on record?
Answer: Its viability decrease (inhibition) is 30.6% (active).

Question: For `CN1CCCC(CC2c3ccccc3Sc3ccccc32)C1` (stereo not given), which viability decrease (inhibition) is on record?
Answer: Its viability decrease (inhibition) is 110% (active).

— PubChem BioAssay
